Test results from ChEMBL document CHEMBL3988442, “University of Dundee, Small-Polar-MMV Screening Library” (2021).
For some assays here: Entries with a potency or affinity are not part of this list.

What was measured:
Design in all cases: scale not given: direction of the effect not stated beside the values
[1] = molecular target: Protein translocase subunit SecA (Escherichia coli (strain K12)) (UniProt P10408); assay: Assay to Identify E. coli SecA ATPase Inhibitors; type: functional; conditions: 30 µM
[2] = molecular target: T1, Ubiquitin-activating enzyme e1, putative (Leishmania donovani (strain BPK282A1)) (UniProt E9BSI1); assay: Leishmania donovani Ubiquitin Activating Enzyme (LdE1); type: functional; conditions: 30 µM
T1 sequence (whole entry): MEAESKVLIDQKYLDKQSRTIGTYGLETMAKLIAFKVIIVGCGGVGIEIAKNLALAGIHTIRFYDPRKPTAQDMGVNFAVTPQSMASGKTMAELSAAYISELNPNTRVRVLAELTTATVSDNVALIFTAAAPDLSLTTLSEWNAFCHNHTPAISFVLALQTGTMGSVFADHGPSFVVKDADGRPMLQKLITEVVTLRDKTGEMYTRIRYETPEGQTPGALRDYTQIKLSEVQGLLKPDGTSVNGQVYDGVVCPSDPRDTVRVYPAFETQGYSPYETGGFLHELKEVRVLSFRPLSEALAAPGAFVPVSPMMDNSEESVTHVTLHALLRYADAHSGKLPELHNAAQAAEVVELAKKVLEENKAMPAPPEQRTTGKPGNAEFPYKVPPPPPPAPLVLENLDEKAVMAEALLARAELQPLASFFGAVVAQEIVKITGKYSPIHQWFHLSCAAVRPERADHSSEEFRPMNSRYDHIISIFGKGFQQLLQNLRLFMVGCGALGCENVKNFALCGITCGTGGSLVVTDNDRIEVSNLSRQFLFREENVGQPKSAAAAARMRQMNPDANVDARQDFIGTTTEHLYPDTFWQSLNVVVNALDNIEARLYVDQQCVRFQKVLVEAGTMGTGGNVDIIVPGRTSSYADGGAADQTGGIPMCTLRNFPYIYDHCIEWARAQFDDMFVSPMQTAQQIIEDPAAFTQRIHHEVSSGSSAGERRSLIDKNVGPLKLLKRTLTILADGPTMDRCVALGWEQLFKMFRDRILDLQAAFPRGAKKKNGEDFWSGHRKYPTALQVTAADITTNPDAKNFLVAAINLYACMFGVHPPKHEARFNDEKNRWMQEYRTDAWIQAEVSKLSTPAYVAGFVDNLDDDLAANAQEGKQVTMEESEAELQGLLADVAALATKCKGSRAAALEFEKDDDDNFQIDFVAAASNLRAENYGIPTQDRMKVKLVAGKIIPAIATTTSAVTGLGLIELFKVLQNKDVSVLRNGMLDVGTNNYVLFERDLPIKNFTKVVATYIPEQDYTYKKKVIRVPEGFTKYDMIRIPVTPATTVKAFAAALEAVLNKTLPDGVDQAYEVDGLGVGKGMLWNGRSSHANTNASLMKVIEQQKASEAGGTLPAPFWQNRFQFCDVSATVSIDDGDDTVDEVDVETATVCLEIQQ

[3] = molecular target: AMP-activated protein kinase, AMPK (Homo sapiens) (UniProt P54646+O43741+P54619+Q9UGJ0+Q9Y478+Q13131+Q9UGI9); assay: AMP-dependent Kinase enzyme assay. An in vitro enzyme assay that detects ADP turnover that is directly proportional to AMPK activity. This uses naive AMPK that is activated during the assay with MK-8722; type: functional; conditions: 30 µM
[4] = molecular target: Sialic acid-binding Ig-like lectin 9 (Homo sapiens) (UniProt Q9Y336); assay: Hs-Siglec9 ALPHAscreen SOP 20170721; conditions: 10 µM
Trypanosoma cruzi = assay: Trypanosoma cruzi phosphomannomutase and mannose-1-phosphate guanylyltransferase assay; type: functional; conditions: 10 µM
[5] = molecular target: T2, Arginase-2, mitochondrial (Homo sapiens) (UniProt P78540); assay: in vitro enzyme assay to detect the production of urea directly proportional to the activity of Arginase II; type: functional; conditions: 33.3 µM; note: in the data most compounds retested in dose-response had high values
T2 sequence (whole entry): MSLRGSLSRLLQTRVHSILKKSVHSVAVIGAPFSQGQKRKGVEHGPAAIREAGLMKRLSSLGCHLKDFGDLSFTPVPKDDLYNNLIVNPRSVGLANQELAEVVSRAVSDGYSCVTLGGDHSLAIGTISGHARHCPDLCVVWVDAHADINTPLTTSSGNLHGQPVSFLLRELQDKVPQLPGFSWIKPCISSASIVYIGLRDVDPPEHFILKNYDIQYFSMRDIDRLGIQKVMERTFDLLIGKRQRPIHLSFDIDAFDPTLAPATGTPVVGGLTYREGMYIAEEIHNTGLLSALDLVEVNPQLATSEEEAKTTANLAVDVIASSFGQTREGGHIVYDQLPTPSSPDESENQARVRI

[6] = molecular target: T3, Proteasome subunit beta (Trypanosoma cruzi) (UniProt O96673); assay: Trypanosoma cruzi proteasome chymotrypsin-like activity (TcProtChymo) assay.; note: in the data most compounds retested in dose-response had high values; type: functional; conditions: 9.37 µM
T3 sequence (whole entry): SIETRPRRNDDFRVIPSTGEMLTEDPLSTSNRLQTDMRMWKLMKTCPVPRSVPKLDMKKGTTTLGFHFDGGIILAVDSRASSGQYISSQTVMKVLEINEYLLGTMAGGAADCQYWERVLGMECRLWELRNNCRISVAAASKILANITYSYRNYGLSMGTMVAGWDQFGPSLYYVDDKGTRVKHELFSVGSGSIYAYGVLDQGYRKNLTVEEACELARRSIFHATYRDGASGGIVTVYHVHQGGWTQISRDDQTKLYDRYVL

Homo sapiens = species: Homo sapiens; assay: To identify inhibition of the IFN signalling (Jak-Stat) pathway via expression of an eGFP reporter gene under the control of an IFN-stimulated response element (ISRE) containing MxA promoter.; type: functional; conditions: 30 µM
[7] = molecular target: T4, Tyrosyl-tRNA synthetase, putative (Trypanosoma cruzi (strain CL Brener)) (UniProt Q4DSP6); assay: Trypanosoma cruzi tyrosyl tRNA synthetase (TcYRS) _High Tyrosine SOP; type: functional; conditions: 30 µM; note: in the data most compounds retested in dose-response had high values
T4 sequence (whole entry): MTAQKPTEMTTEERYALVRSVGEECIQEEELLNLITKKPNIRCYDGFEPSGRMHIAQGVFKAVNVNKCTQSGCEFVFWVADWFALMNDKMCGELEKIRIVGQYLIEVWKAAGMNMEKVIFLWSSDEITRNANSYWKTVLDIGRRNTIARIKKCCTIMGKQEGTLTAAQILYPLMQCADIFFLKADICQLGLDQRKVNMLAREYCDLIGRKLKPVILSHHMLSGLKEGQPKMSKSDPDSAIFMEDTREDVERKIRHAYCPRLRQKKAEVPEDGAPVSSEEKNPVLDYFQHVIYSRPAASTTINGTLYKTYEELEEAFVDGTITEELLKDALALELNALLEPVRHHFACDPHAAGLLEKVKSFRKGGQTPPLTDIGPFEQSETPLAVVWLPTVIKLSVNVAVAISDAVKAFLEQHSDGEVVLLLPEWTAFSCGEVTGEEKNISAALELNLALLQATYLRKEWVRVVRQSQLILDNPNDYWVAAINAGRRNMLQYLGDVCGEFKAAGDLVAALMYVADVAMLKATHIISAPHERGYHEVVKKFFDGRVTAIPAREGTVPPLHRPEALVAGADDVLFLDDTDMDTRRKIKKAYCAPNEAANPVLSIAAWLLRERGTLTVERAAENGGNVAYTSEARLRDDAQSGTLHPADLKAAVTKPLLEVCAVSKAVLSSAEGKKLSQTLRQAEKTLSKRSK

[8] = molecular target: T4, Tyrosyl-tRNA synthetase, putative (Trypanosoma cruzi (strain CL Brener)); assay: Trypanosoma cruzi tyrosyl tRNA synthetase (TcYRS) SOP; type: functional; conditions: 30 µM
[9] = molecular target: Chromo domain-containing protein 1 (Saccharomyces cerevisiae (strain ATCC 204508 / S288c) (Baker's yeast)) (UniProt P32657); assay: ScCHD-1 Enzyme Inhibition Assay; type: functional; conditions: 30 µM; note: in the data most compounds retested in dose-response had high values
Chain of Chromo domain-containing protein 1 (Saccharomyces cerevisiae (strain ATCC 204508 / S288c) (Baker's yeast)) (P32657 whole entry, the tested form may be a part): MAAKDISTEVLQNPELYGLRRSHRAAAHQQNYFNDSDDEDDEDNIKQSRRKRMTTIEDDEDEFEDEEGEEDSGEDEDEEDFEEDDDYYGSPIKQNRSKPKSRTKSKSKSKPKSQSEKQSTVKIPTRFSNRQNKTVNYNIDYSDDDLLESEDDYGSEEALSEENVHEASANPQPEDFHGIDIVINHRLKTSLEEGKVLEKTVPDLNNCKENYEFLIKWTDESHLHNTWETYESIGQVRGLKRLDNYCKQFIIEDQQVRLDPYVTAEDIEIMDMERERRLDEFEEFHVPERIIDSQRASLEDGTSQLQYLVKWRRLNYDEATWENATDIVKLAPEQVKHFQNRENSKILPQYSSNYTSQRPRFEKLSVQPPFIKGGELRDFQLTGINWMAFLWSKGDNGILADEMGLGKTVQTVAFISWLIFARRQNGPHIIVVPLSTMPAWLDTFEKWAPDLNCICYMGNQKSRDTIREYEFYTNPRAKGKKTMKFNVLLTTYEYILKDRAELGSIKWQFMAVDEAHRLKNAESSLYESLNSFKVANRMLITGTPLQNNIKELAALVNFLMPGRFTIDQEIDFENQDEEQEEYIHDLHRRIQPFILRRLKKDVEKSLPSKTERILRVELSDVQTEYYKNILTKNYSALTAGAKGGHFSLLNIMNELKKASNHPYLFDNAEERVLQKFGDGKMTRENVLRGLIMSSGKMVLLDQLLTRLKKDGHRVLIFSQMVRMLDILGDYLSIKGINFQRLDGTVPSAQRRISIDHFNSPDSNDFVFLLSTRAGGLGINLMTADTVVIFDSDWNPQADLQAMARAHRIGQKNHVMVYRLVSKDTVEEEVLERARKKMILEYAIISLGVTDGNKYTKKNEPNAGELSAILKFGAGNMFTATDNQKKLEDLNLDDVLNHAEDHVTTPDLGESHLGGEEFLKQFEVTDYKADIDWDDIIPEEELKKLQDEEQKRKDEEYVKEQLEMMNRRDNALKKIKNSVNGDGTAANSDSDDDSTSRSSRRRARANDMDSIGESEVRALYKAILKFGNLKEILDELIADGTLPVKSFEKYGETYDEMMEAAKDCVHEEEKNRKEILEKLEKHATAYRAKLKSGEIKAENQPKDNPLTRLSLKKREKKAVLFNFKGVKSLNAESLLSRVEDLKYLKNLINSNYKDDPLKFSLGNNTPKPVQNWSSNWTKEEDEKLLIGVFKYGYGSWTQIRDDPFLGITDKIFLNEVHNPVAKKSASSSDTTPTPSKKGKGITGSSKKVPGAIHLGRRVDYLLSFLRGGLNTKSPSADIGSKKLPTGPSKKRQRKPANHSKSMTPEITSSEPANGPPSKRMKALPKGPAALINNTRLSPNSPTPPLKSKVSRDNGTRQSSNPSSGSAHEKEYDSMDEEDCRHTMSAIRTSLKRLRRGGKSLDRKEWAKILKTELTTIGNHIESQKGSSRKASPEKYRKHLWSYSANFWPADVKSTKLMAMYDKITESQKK

Chain of Sialic acid-binding Ig-like lectin 9 (Homo sapiens) (Q9Y336 whole entry): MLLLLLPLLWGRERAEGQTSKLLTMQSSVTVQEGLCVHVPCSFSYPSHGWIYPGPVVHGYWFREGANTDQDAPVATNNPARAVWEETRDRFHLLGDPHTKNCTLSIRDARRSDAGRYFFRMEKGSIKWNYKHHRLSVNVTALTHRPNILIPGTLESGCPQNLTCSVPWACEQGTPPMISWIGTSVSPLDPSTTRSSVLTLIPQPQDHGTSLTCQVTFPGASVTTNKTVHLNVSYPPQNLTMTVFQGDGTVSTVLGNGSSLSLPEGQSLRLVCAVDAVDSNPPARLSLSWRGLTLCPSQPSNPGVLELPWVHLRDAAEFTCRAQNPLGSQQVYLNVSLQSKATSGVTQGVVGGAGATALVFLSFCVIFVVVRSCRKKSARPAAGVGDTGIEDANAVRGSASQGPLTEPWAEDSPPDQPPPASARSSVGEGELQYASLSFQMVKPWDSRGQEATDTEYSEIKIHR
Chain of Protein translocase subunit SecA (Escherichia coli (strain K12)) (P10408 whole entry): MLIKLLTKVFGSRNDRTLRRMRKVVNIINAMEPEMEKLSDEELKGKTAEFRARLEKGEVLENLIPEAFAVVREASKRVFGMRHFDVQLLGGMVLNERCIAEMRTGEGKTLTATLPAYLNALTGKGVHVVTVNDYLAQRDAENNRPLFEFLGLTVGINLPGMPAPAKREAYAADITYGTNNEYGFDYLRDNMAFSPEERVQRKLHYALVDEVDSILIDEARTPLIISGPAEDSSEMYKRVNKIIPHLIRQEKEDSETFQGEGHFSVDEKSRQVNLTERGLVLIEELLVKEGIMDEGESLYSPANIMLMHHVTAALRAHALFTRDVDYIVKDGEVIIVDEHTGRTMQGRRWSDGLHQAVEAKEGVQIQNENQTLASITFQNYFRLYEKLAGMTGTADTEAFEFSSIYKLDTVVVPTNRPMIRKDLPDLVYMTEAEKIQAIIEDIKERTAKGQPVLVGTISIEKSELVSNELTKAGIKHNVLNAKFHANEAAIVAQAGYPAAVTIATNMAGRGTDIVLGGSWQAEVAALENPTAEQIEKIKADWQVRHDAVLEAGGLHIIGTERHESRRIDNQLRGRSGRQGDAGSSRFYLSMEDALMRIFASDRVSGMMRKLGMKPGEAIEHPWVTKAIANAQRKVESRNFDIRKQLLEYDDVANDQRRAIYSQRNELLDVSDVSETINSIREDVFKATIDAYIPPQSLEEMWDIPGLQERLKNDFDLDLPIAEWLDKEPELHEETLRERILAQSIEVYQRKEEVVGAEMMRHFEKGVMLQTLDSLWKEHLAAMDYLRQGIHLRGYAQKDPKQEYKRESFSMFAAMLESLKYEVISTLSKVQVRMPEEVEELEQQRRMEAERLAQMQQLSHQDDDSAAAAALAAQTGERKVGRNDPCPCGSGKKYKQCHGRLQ

Row | SMILES | Percent Effect [1] | Percent Effect [2] | Percent Effect [3] | Percent Effect [4] | Percent Effect (Trypanosoma cruzi) | Percent Effect [5] | Percent Effect [6] | Percent Effect (Homo sapiens) | Percent Effect [7] | Percent Effect [8] | Percent Effect [9]
1 | COC(=O)C(NC(=O)COC1CCCC1)c1cc(F)ccc1F (configuration not stated) | -6.55% | 7.79% | -4.98% | 20.1% | 5.06% | -7.83% | 2.7% | -0.885% | 4.85% | 21.9% | -9.9%
2 | c1cc2nccc(CC3CCCN(Cc4ncc[nH]4)CC3)c2cn1 (configuration not stated) | -2.14% | 9.46% | 4.64% | 12.8% | 5.34% | -2.09% | 9.98% | 12.3% | 11.8% | 24.7% | -17.2%
3 | Cc1ccc(NC(=O)CNc2cccc3c2CCCC3)c(Br)c1 | -0.516% | 0% | -8.17% | 10.7% | 1.07% | 27.1% | 12.3% | -16% | 5.38% | 6.17% | -12.9%
4 | Cc1nc(C2CCCN(C(=O)CCCn3ccnc3C)C2)no1 (configuration not stated) | -3.92% | -5.2% | -5.99% | -4.13% | -3.37% | 3.56% | -3.21% | 22.2% | -0.971% | -2.44% | 5.19%
5 | COc1ccc(C)cc1CN1CCCC1Cn1nc(C)nc1C (configuration not stated) | -5.51% | -3.8% | -7.49% | 4.01% | 2.97% | -0.645% | 16.6% | 46.5% | 8.33% | 12.7% | -26.7%
6 | O=S(=O)(Nc1cnn(C2CCOCC2)c1)c1ccc2c(c1)CCO2 | -1.97% | -2.6% | -19.5% | 5.92% | -0.296% | -9.68% | 12% | 13% | 1.06% | -1.28% | -7.66%
7 | Cc1cc2c(=O)n3c(nc2s1)CCN(C(=O)c1scnc1C)CC3 | -1.99% | 9.46% | 9.3% | 2.42% | -1.58% | -5.34% | 7.49% | -18% | -1.07% | 11.7% | -8.95%
8 | Cc1nc(C)c(C(=O)N2CCC(Nc3cccnc3)CC2)s1 | 0.905% | -2.74% | -10.4% | 50.9% | -3.37% | 8.38% | 14.5% | -5.72% | 2.08% | 3.7% | -3.74%
9 | CN(CC1CN(Cc2cn3ccsc3n2)CCO1)c1cccnn1 (configuration not stated) | -3.37% | 26% | -3.91% | -12.4% | -7.54% | 1.47% | 23.5% | 15% | 4.76% | 21.2% | -26.4%
10 | COc1cc(CN(C)C(=O)Nc2cc(C)on2)ccc1SC | -9.88% | 5.41% | -3.24% | 0.0571% | -2.73% | -24.2% | 21.6% | 6.33% | 9.9% | 1.22% | -2.37%
11 | CC(C(=O)N1CCCN(c2ccc(C#N)cc2)CC1)n1ccnc1 (configuration not stated) | -5.97% | 15.8% | -5.83% | -1.34% | 3.01% | 6.13% | 8.52% | -7.67% | 8.33% | 19.5% | -17.9%
12 | O=C(NCCn1ccc(-c2ccncc2)n1)c1ccncc1 | -1.85% | 5.48% | -0.372% | 8.72% | 1.57% | -0.455% | 9.58% | 2.43% | 2.15% | 2.5% | -2.37%
13 | c1cncc(CN2CCc3ncnc(C4CCOC4)c3CC2)c1 (configuration not stated) | 1.94% | 21.3% | 13.3% | -7% | -4.92% | 2.1% | 7.14% | 15.9% | 5.32% | 6.41% | -0.839%
14 | Cn1ccnc1CNC(=O)N(CCCO)C1CCCc2ccccc21 (configuration not stated) | -2.21% | 5.26% | -1.41% | -4.25% | 2.43% | -3.55% | -3.36% | 8.36% | 2.13% | 10.4% | -9.5%
15 | c1csc(N2CCCN(Cc3nc(C4CC4)no3)CC2)n1 | -5.91% | 10.4% | -4.1% | 9.22% | -0.749% | -2.49% | -1.18% | 19% | 5.83% | 14.6% | 5.76%
16 | CCC[C@@H]1CN(S(=O)(=O)c2ccc(C)c(F)c2)C[C@H]1N(C)C | -4.83% | 2.67% | -4.64% | -1.02% | -8.86% | 2.08% | 16.2% | 3.61% | 1.64% | 6.17% | -7.9%
17 | O=C(CN1CC(n2cccn2)C1)NCCCc1ccccc1 | 0.869% | -13.5% | 10.2% | 12.8% | 6.41% | 1.29% | -0.179% | -9.65% | 1.98% | 11% | 1.45%
18 | O=C1CC(c2ccc(C(=O)O)cc2)c2ncn(-c3cccc(F)c3)c2N1 (configuration not stated) | -3.41% | 9.33% | -61.2% | -4.05% | -4.13% | 7.57% | 13.3% | -9.89% | 10.6% | 15.4% | -7.23%
19 | c1cnn(CC2CCCN2c2ncnc3ccsc23)c1 (configuration not stated) | -0.167% | 13.5% | 3.45% | -4.74% | -8.08% | 6.84% | 8.8% | 53.8% | 7.92% | 18.3% | -4.66%
20 | CN(Cc1ccon1)C(=O)C1CC(=O)N(Cc2ccncc2)C1 (configuration not stated) | -6.1% | 5.41% | -1.61% | 13.8% | -0.684% | 0.248% | 2.66% | 14.7% | 5.38% | 8.64% | -4.6%
21 | COCC1CN(C(=O)c2ccoc2C)Cc2nccn2C1 (configuration not stated) | -6.75% | 0% | 10.2% | -5.59% | -6.3% | 0.233% | 2.03% | 12.3% | -3.19% | 1.28% | -4.85%
22 | CC(C)(C)c1ccc(C2(C(=O)NCCCS(C)(=O)=O)CC2)cc1 | -2.57% | 7.79% | 1.11% | 4.51% | -7.77% | -1.38% | 7.16% | 0.292% | 1.07% | 6.17% | -0.462%
